Data from PubChem BioAssay (Tox21).
Inconclusive results are not listed. The source made the active and inactive calls. Unless noted, calls come from the whole dose curve; as a rule, active = well fitted curve in the direction sought with a large enough effect in the repeat runs; inconclusive = weak or mixed curves; inactive = no such curve, though single readings can be large; an effect the other way counts as inactive or inconclusive.

How the values were obtained:
[1] = qHTS assay to identify small molecule agonists of H2AX (AID 1224845; active = well fitted activation curve with a large enough effect in the signal ratio in the repeat runs, not every such curve was filed as active; the % refers to the signal ratio)
Summary of the method: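 Wild-type CHO-K1 cells, plated overnight, exposed 3hr at 37C to 15 concentrations (0.76% DMSO final). Lysed, then HTRF anti-pH2AX (S139) cryptate and anti-H2AX-d2 antibodies, 24 hr room temperature; 665/620 nm emission read.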

[2] = qHTS assay to identify small molecule agonists of the hypoxia (HIF-1) signaling pathway (AID 1224846; active = well fitted activation curve with a large enough effect in the signal ratio in the repeat runs, not every such curve was filed as active; the % refers to the signal ratio)
Summary of the method: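 Compounds added to ME-180 cells carrying hypoxia-response-element beta-lactamase reporter (0.5% dialyzed FBS, 5 h preplating), 17 h at 37C; agonist activity detected by CCF4-AM B/G FRET read-out.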

[3] = qHTS assay to identify small molecule agonists of H2AX - cell viability counter screen (AID 1224847; calls by dose curve; note: top concentration of the series differs between compounds; nearly all actives have a fitted effect of over 30% in size)
Summary of the method: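 Wild-type CHO-K1 cells (10% FBS medium) were plated overnight at 37C, exposed to compounds at 15 concentrations for 3 hr at 37C (0.76% DMSO final), and viability was read as CellTiter-Glo luminescence after 30 min at room temperature.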

[4] = qHTS assay to identify small molecule antagonists of the estrogen related receptor (ERR) signaling pathway from Tox21 library (AID 1224848); note: nearly all actives have a fitted effect of over 50% in size
Summary of the method: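 Compounds dissolved in DMSO are pin-transferred onto ERR reporter cells (2,000 per well) that have settled for 6 h at 37 C. Plates then incubate 18 h at 37 C before ONE-Glo luciferase reagent and a luminescence read 30 min later.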

[5] = qHTS RealTime-Glo MT Cell Viability Assay in HepG2 cells - 24 hour (AID 1224867); note: nearly all actives have a fitted effect of over 50% in size
Summary of the method: (§1)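 Viability was tracked continuously by NanoLuc luminescence from prosubstrate reduced by living HepG2 cells, at successive time points over 40 h of compound exposure. Cells with reagent were preincubated 5 h at 37 °C before compound addition.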

[6] = A CellTox Green Cytotoxicity Assay to monitor cytotoxicity in HEK293 cells - 0 hour (AID 1224869); note: nearly all actives have a fitted effect of over 50% in size
Summary of the method: (§2)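 Fluorescence from a DNA-binding dye excluded by viable cells was measured repeatedly in the same HEK293 wells (600 cells/well) during continuous compound exposure at 37 C. Each assay gives one read point: 0, 8, 16, 24, 32 or 40 h.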

[7] = qHTS RealTime-Glo MT Cell Viability Assay in HepG2 cells - 40 hour (AID 1224870); note: nearly all actives have a fitted effect of over 50% in size
Summary of the method: (§3)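 HepG2 cells (600/well) mixed with RealTime-Glo MT reagent, settled 5 h at 37 C/5% CO2 before compound addition. Nonlytic NanoLuc luminescence from viable-cell prosubstrate reduction read repeatedly during 40 h treatment at 37 C.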

[8] = A CellTox Green Cytotoxicity Assay to monitor cytotoxicity in HEK293 cells - 40 hour (AID 1224871); note: nearly all actives have a fitted effect of over 45% in size
Summary of the method: as §2

[9] = qHTS RealTime-Glo MT Cell Viability Assay in HEK293 cells - 16 hour (AID 1224872)
Summary of the method: (§4)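 Viability tracked continuously by luminescence as live cells reduce a prosubstrate for NanoLuc; HEK293 cells preincubated 5 h, compound-treated at 37 C, and read at 0, 8, 16, 24, 32 and 40 h.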

[10] = qHTS RealTime-Glo MT Cell Viability Assay in HepG2 cells - 8 hour (AID 1224873); note: nearly all actives have a fitted effect of over 55% in size
Summary of the method: as §3

[11] = A CellTox Green Cytotoxicity Assay to monitor cytotoxicity in HEK293 cells - 24 hour (AID 1224875); note: nearly all actives have a fitted effect of over 45% in size
Summary of the method: as §2

[12] = A CellTox Green Cytotoxicity Assay to monitor cytotoxicity in HepG2 cells - 16 hour (AID 1224876); note: nearly all actives have a fitted effect of over 45% in size
Summary of the method: (§5)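 Real-time cytotoxicity: fluorescence of a cell-impermeant cyanine dye binding DNA of dead HepG2 cells, measured repeatedly (0–40 h) during compound exposure at 37 C. Cells seeded 600/well with reagent, dosed after 5 h.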

[13] = A CellTox Green Cytotoxicity Assay to monitor cytotoxicity in HepG2 cells - 24 hour (AID 1224878); note: nearly all actives have a fitted effect of over 45% in size
Summary of the method: as §5

[14] = A CellTox Green Cytotoxicity Assay to monitor cytotoxicity in HepG2 cells - 40 hour (AID 1224879); note: nearly all actives have a fitted effect of over 40% in size
Summary of the method: as §5

[15] = qHTS assay to identify small molecule agonists of the hypoxia (HIF-1) signaling pathway - cell viability counter screen (AID 1224844; calls by dose curve; note: nearly all actives have a fitted effect of over 50% in size)
Summary of the method: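 Cytotoxicity measured by CellTiter-Glo ATP luminescence in the wells also read for beta-lactamase signal. Cells were HRE-bla ME-180 (2,000/well, 0.5% dialyzed FBS), exposed to compounds for 17 h at 37C.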

[16] = qHTS assay to identify small molecule agonists of the estrogen related receptor (ERR) signaling pathway from Tox21 library (AID 1224849; calls by dose curve; note: nearly all actives have a fitted effect of over 15% in size); details: ERR reporter cell line, ONE-Glo luciferase, 18 h; at 92.4 µM (top of the series) unless noted
Summary of the method: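 Luminescent agonist read-out (One-Glo, 30-minute room-temperature incubation) following 18-hour compound treatment at 37 C of the ERR cell line, which had been plated 6 hours before dosing.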

[17] = qHTS RealTime-Glo MT Cell Viability Assay in HEK293 cells - 32 hour (AID 1224868)
Summary of the method: as §4

[18] = qHTS RealTime-Glo MT Cell Viability Assay in HEK293 cells - 40 hour (AID 1224874); details: RealTime-Glo luminescence; max response: stronger effect = lower value; note: nearly all actives have a fitted effect of over 50% in size
Summary of the method: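 Luminescence, which tracks viable cell number through reduction of the prosubstrate to a NanoLuc substrate, was read over continuous 37 C culture. Cells (600/well) were premixed with reagent and rested 5 h before 23 nL of compound in DMSO was pinned.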

[19] = qHTS RealTime-Glo MT Cell Viability Assay in HepG2 cells - 32 hour (AID 1224877); note: nearly all actives have a fitted effect of over 55% in size
Summary of the method: as §1
% is set by controls: 0 for no effect and ±100 for the full control effect.

OCCC(F)(F)C(F)(F)C(F)(F)C(F)(F)C(F)(F)C(F)(F)C(F)(F)C(F)(F)F
inactive: outcome [1] | outcome [2] | Potency [3] | Potency [4] | outcome [5] | outcome [6] | outcome [7] | Potency [8] | Potency [9] | outcome [10] | outcome [11] | outcome [12] | outcome [13] | Potency [14]

CC(=O)Nc1ccc(S(=O)(=O)Cl)cc1
inactive: outcome [15] | outcome [1] | outcome [2] | Potency [4] | activity change, positive = activation [16] -0.863% | outcome [5] | Potency [17] | outcome [6] | outcome [7] | Potency [8] | Potency [9] | outcome [10] | max response [18] -6.18% | outcome [11] | outcome [12] | outcome [19] | outcome [13] | Potency [14]

CC(C)C[C@H](NC(=O)CNC(=O)[C@H](Cc1ccc(O)cc1)NC(=O)[C@H](CO)NC(=O)[C@H](Cc1c[nH]c2ccccc12)NC(=O)[C@H](Cc1cnc[nH]1)NC(=O)[C@@H]1CCC(=O)N1)C(=O)N[C@@H](CCCN=C(N)N)C(=O)N1CCC[C@H]1C(=O)NCC(N)=O (stereo in doubt)
inactive: outcome [15] | outcome [1] | outcome [2] | Potency [3] | Potency [17] | outcome [6] | Potency [8] | Potency [9] | outcome [10] | max response [18] 12.8% | outcome [11] | outcome [12] | outcome [19] | outcome [13] | Potency [14]

NC(CO)C(=O)NNCc1ccc(O)c(O)c1O (stereo unspecified)
inactive: outcome [15] | Potency [3] | Potency [4] | activity change, positive = activation [16] 1.5% [at 42.5 µM] | outcome [5] | Potency [17] | outcome [6] | outcome [7] | Potency [8] | Potency [9] | outcome [10] | max response [18] 2.85% | outcome [11] | outcome [12] | outcome [19] | outcome [13] | Potency [14]

CC1=CCC(C(C)C)=CC1
inactive: outcome [15] | outcome [1] | outcome [2] | Potency [3] | outcome [5] | Potency [17] | outcome [6] | outcome [7] | Potency [8] | Potency [9] | outcome [10] | max response [18] -3.87% | outcome [11] | outcome [12] | outcome [19] | outcome [13] | Potency [14]

C#CC(C)N(C)C(=O)Nc1ccc(Cl)cc1 (stereo unspecified)
inactive: outcome [1] | Potency [3] | Potency [4] | activity change, positive = activation [16] 5.26% | outcome [5] | outcome [6] | outcome [7] | Potency [8] | outcome [10] | outcome [11] | outcome [12] | outcome [19] | outcome [13] | Potency [14]

C=CC(OCC)OCC
inactive: outcome [15] | outcome [1] | outcome [2] | Potency [3] | Potency [17] | outcome [6] | Potency [8] | Potency [9] | outcome [10] | max response [18] 8.05% | outcome [11] | outcome [12] | outcome [19] | outcome [13] | Potency [14]

ClCCCl
inactive: outcome [1] | outcome [2] | Potency [3] | Potency [4] | activity change, positive = activation [16] 12.2% | outcome [5] | Potency [17] | outcome [6] | outcome [7] | Potency [8] | Potency [9] | outcome [10] | max response [18] -0.252% | outcome [11] | outcome [12] | outcome [13] | Potency [14]

OC[C@H](Cc1cccc(O)c1)[C@H](CO)Cc1cccc(O)c1
inactive: outcome [15] | outcome [1] | outcome [2] | Potency [3] | activity change, positive = activation [16] -21.1% | outcome [5] | Potency [17] | outcome [6] | outcome [7] | Potency [8] | Potency [9] | outcome [10] | max response [18] -10.5% | outcome [11] | outcome [12] | outcome [19] | outcome [13] | Potency [14]

CCCCOCCOC(=O)COc1nc(Cl)c(Cl)cc1Cl
inactive: outcome [1] | Potency [4] | activity change, positive = activation [16] 0.145% | outcome [5] | Potency [17] | outcome [6] | outcome [7] | Potency [9] | max response [18] 7.86% | outcome [11] | outcome [12] | outcome [19] | Potency [14]

CCC(C=O)CC
inactive: outcome [15] | outcome [1] | outcome [2] | Potency [4] | activity change, positive = activation [16] 2.68% | outcome [5] | Potency [17] | outcome [6] | outcome [7] | Potency [8] | Potency [9] | outcome [10] | max response [18] -5.72% | outcome [11] | outcome [12] | outcome [19] | outcome [13] | Potency [14]
